The whole screen tested about 350,000 compounds, of which about 5,500 (1.6%) were called active.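 How the source made its calls: active means significant combined selectivity score with lowered wild-type GFP, culture density cut under 30%, mutant RFP and density less affected; inactive means any of these conditions unmet.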 Many of the other results were omitted from the sample, so actives are more common in it than they were.
Test: reduced GFP signal of wild-type E. coli, primary screen, bacterial rRNA inhibitor project, GFP/RFP fluorescence, OD600, single point (AID 720706)
Conditions: E. coli WT GFP vs humanized-ribosome RFP mutants, 24 h; GFP signal change (wild-type ribosome): stronger effect = lower value, DMSO median 0, no signal -100; OD600 change: measured here: OD600 growth, DMSO median 0, no signal -100; RFP signal change: measured here: RFP humanized mutant strains, DMSO median 0, no signal -100, concentration not given here
With COc1ccc(CCNc2cc(N3CCN(C(=O)c4ccccc4OC)CC3)ccc2[N+](=O)[O-])cc1OC the GFP signal change (wild-type ribosome) was 2.05% (inactive), the OD600 change was -0.295% and the RFP signal change was 6.64%.
In the case of O=C(NCc1ccccc1)c1cccc(NC(=O)C2CCCCC2)c1, the GFP signal change (wild-type ribosome) was -29.5% (active), the OD600 change was -22.2% and the RFP signal change was -7.71%.
With CN(C)CCCNC(=O)/C=C/c1ccc(OCc2c(F)cccc2Cl)cc1 the GFP signal change (wild-type ribosome) was -45.5% (active), the OD600 change was -31% and the RFP signal change was -4.52%.
For O=C(CCc1ccc(O)cc1)NN=Cc1cc(Br)ccc1O, the GFP signal change (wild-type ribosome) was -37.7% (inactive), the OD600 change was -33.3% and the RFP signal change was -8.11%.
For O=C(C[C@H]1CC[C@H]2[C@@H](COC[C@@H](O)CN2S(=O)(=O)c2ccc(Cl)cc2)O1)NCCN1CCCCC1, the GFP signal change (wild-type ribosome) was 0.039% (inactive), the OD600 change was 1.47% and the RFP signal change was -0.478%.
For O=C(O)CSCC(=O)Nc1ccc(C(F)(F)F)cc1, the GFP signal change (wild-type ribosome) was 9.65% (inactive), the OD600 change was 10.9% and the RFP signal change was 3.37%.
For COc1ccc(/C=N/NC(=O)C2CC2)c(OC)c1OC, the GFP signal change (wild-type ribosome) was 20.9% (inactive), the OD600 change was 9.1% and the RFP signal change was -1.71%.
For CC(C)(C)C(c1nc2ccccc2[nH]1)n1c(Cc2csc3ccccc23)nc2ccccc21 (stereo unspecified), the GFP signal change (wild-type ribosome) was -9.17% (inactive), the OD600 change was -4.49% and the RFP signal change was 9.77%.
In the case of CC(=O)Nc1cccc2c1O[C@@H](CN(C)C(C)=O)[C@@H](C)CN(C)C2=O, the GFP signal change (wild-type ribosome) was -0.3% (inactive), the OD600 change was 2.46% and the RFP signal change was -0.39%.
With CCC(=O)N1CC(=O)N2[C@H](CO)[C@@H](c3ccc(-c4ccc(C(=O)N(C)C)cc4)cc3)[C@H]2C1 the GFP signal change (wild-type ribosome) was 4.58% (inactive), the OD600 change was 2.18% and the RFP signal change was -2.34%.
In the case of O=C(NCCS(=O)(=O)N1CCN(c2ccccc2)CC1)c1cc(=O)c2ccccc2o1, the GFP signal change (wild-type ribosome) was 1.78% (inactive), the OD600 change was 2.38% and the RFP signal change was -0.491%.
With C[C@H](O)C#Cc1ccc([C@H]2[C@H](CO)N3CCCCN(C(=O)c4ccc(F)cc4)C[C@@H]23)cc1 the GFP signal change (wild-type ribosome) was 4.08% (inactive), the OD600 change was 14.8% and the RFP signal change was 0.514%.
In the case of COCCn1c(SCC(=O)Nc2ccc(F)cc2F)nc2c(c1=O)SCC2, the GFP signal change (wild-type ribosome) was 0.103% (inactive), the OD600 change was -1.78% and the RFP signal change was -3.71%.
With CNC(=O)c1ccsc1NC(=O)c1ccc(S(=O)(=O)N2CCc3ccccc32)cc1 the GFP signal change (wild-type ribosome) was -14% (active), the OD600 change was -3.21% and the RFP signal change was -0.575%.
For CS(=O)(=O)N(CC(=O)N1CCN(Cc2ccccc2)CC1)c1ccc2c(c1)OCCO2, the GFP signal change (wild-type ribosome) was 3.15% (inactive), the OD600 change was 8.73% and the RFP signal change was -8.62%.
For CC(C)(C)NC(=O)NC(=O)COC(=O)Cc1ccc(Cl)cc1Cl, the GFP signal change (wild-type ribosome) was -19.2% (active), the OD600 change was -0.7% and the RFP signal change was -0.643%.
For Cc1nnc(SCC(=O)Nc2cccc(N)c2)n1-c1ccccc1, the GFP signal change (wild-type ribosome) was 6.38% (inactive), the OD600 change was 12% and the RFP signal change was 4.46%.
In the case of C[C@H](O)C#Cc1ccc2c(c1)O[C@H](CN(C)Cc1cccnc1)[C@@H](C)CN([C@H](C)CO)S2(=O)=O, the GFP signal change (wild-type ribosome) was -1.81% (inactive), the OD600 change was 5.84% and the RFP signal change was -2.32%.
In the case of NS(=O)(=O)c1cccc(NC(=O)CSc2nc3ccccc3n2-c2ccccc2)c1, the GFP signal change (wild-type ribosome) was -43.3% (active), the OD600 change was -4.95% and the RFP signal change was 0.431%.
In the case of COc1ccc2c3c(n(C)c2c1)[C@H](CO)N(C(=O)Cc1ccccc1)CC31CCN(C)CC1, the GFP signal change (wild-type ribosome) was 4.41% (inactive), the OD600 change was 5.73% and the RFP signal change was -1.31%.
In the case of CN1C(=O)c2cc(NC(=O)c3ccccc3)ccc2OC[C@H]2O[C@@H](CC(=O)O)CC[C@@H]21, the GFP signal change (wild-type ribosome) was 2.79% (inactive), the OD600 change was 3.92% and the RFP signal change was -0.251%.
With COc1ccc(OC)c(NC(=O)CSc2nc(-c3ccccc3)cc(=O)[nH]2)c1 the GFP signal change (wild-type ribosome) was -0.85% (inactive), the OD600 change was -0.395% and the RFP signal change was -1.33%.
In the case of CCCC#Cc1ccc([C@H]2[C@@H](CO)N3CCCCN(S(=O)(=O)Cc4ccccc4)C[C@H]23)cc1, the GFP signal change (wild-type ribosome) was -54.1% (inactive), the OD600 change was -75.8% and the RFP signal change was -7.77%.
For CC(=O)NC[C@@H]1[C@@H](c2ccccc2)[C@@H](CO)N1C(=O)Cc1cccnc1, the GFP signal change (wild-type ribosome) was 1.93% (inactive), the OD600 change was 9.5% and the RFP signal change was -2.5%.
In the case of CC(C)C#Cc1ccc2c(c1)O[C@@H](CN(C)C(=O)CN(C)C)[C@@H](C)CN([C@H](C)CO)S2(=O)=O, the GFP signal change (wild-type ribosome) was 2.76% (inactive), the OD600 change was 1.18% and the RFP signal change was -1.07%.
For COc1ccc(S(=O)(=O)Nc2ccc3c(c2)C(=O)N(C)C[C@@H](OC)[C@H](C)CN(C(=O)NC(C)C)[C@H](C)CO3)cc1, the GFP signal change (wild-type ribosome) was 2.15% (inactive), the OD600 change was -6.48% and the RFP signal change was 0.485%.
For Cc1ccc(S(=O)(=O)N[C@H]2CC[C@@H](CC(=O)NCCCN(C)C)O[C@H]2CO)cc1, the GFP signal change (wild-type ribosome) was 4.5% (inactive), the OD600 change was 5.89% and the RFP signal change was -1.14%.
With COc1ccc(OC)c(/C(C)=N\NC(=O)c2cc3cc(Cl)ccc3n2C)c1 the GFP signal change (wild-type ribosome) was -24% (active), the OD600 change was -9.4% and the RFP signal change was -0.802%.
In the case of COc1ccc(C2=NN(C(=O)c3ccccc3C(=O)O)C(c3ccccc3O)C2)cc1 (stereo unspecified), the GFP signal change (wild-type ribosome) was -9.01% (inactive), the OD600 change was -19.6% and the RFP signal change was -2.39%.
For COc1ccc(N2CCN(C(=O)CCNC(=O)c3ccc(Br)cc3)CC2)cc1, the GFP signal change (wild-type ribosome) was 4.67% (inactive), the OD600 change was 3.67% and the RFP signal change was -1.33%.
With Cn1c(SCC(=O)Nc2nccs2)nnc1-c1cccnc1 the GFP signal change (wild-type ribosome) was 11.6% (inactive), the OD600 change was 16.8% and the RFP signal change was -1.48%.
With O=C(C(=O)N1CCC(CNS(=O)(=O)Cc2ccccc2)CC1)c1cc2ccccc2o1 the GFP signal change (wild-type ribosome) was -14% (active), the OD600 change was -14.9% and the RFP signal change was 2.73%.
